# Source: PubChem BioAssay (EPA / NIEHS)
# Calls of active or inactive are those of the source. The calls were made as follows: active = hit-call score of the fitted dose curve at least 0.9, where 1 is the maximum; inactive = score below 0.9.
# How the values were obtained:
# [1] = APR_HepG2_CellCycleArrest_24hr: Apredica 24-hour HepG2 Assay for Cell Cycle Arrest (AID 2282905); settings: imaging, actives raise or lower the signal;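 also: cell cycle arrest scored as ratio of 2N to 4N nuclear DNA content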
# Procedure, shortened: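 Compounds at 0.39–200 uM (0.5% DMSO) for 24 h, then fixed and Hoechst 33342 stained. Cell-cycle analysis of nuclear DNA content by high-content imaging, fitted bidirectionally versus DMSO.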
# [2] = APR_HepG2_NuclearSize_24hr: Apredica 24-hour HepG2 Assay for Nuclear Size (AID 2282907); settings: high-content imaging, actives raise or lower the signal
# Procedure, shortened: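 HepG2 cells exposed 24 h to compounds at 0.39–200 uM (0.5% DMSO), fixed, Hoechst 33342 stained and imaged at 20x; nuclear diameter measured by automated image analysis, fitted bidirectionally against DMSO controls.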
# [3] = APR_HepG2_CellLoss_24hr: Apredica 24-hour HepG2 Assay for Cell Loss (AID 2282908); settings: high-content imaging;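 as to AC50: fit in both directions so a hit may be cell loss or gain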
# Procedure, shortened: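 HepG2 cells exposed 24 hr to 0.39–200 uM compound in duplicate at 0.5% v/v final DMSO. Cells fixed in 3.7% formaldehyde and Hoechst 33342-stained. Cell number came from nuclear imaging at 20x. Bidirectional fit versus DMSO.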
# [4] = APR_HepG2_MicrotubuleCSK_24hr: Apredica 24-hour HepG2 Assay for Microtubule CSK Stabilty (AID 2282909); settings: HepG2 microtubule cytoskeleton imaging, actives raise or lower the signal
# Procedure, shortened: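 HepG2 cells were treated 24 hr with compound at 0.39–200 uM in duplicate (0.5% DMSO final), then fixed and permeabilized. Alpha-tubulin immunofluorescence was imaged by high-content microscopy, with bidirectional fitting against DMSO and taxol as positive control.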
# [5] = APR_HepG2_MitoticArrest_24hr: Apredica 24-hour HepG2 Assay for Mitotic Arrest (AID 2282910); settings: high-content imaging, actives raise or lower the signal
# Procedure, shortened: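 HepG2 human liver cells were exposed to compounds at 0.39–200 uM (10 concentrations, duplicate) in 0.5% v/v DMSO for 24 hr, then fixed and immunostained for phospho-histone H3 with Hoechst 33342. Mitotic arrest came from HCS fluorescent imaging, fitted bidirectionally against DMSO.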
# [6] = APR_HepG2_MitoMembPot_24hr: Apredica 24-hour HepG2 Assay for Mitochondrial Membrane Potential (AID 2282911); settings: imaging, actives raise or lower the signal
# Procedure, shortened: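 HepG2 cells exposed 24 h to 0.39–200 uM compounds in duplicate, 0.5% v/v DMSO final. MitoTracker Red CMXRos 250 nM loaded 30 min before formaldehyde fixation; high-content imaging at 20x, bidirectional fit versus DMSO.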
# [7] = APR_HepG2_MitoMass_24hr: Apredica 24-hour HepG2 Assay for Mitochondrial Mass (AID 2282912); settings: high-content imaging, actives raise or lower the signal
# Procedure, shortened: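 HepG2 cells exposed 24 hr to 0.39–200 uM compound, 0.5% v/v DMSO, in duplicate. Stained before fixation with 250 nM MitoTracker Red CMXRos for 30 min, then imaged at 20x with Hoechst nuclei. Fitted in both directions against DMSO.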
# [8] = APR_HepG2_p53Act_24hr: Apredica 24-hour HepG2 Assay for p53 Activation (AID 2282913); settings: high-content imaging, actives raise or lower the signal;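 also: p53 protein immunofluorescence averaged per cell in HepG2 with Hoechst nuclei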
# Procedure, shortened: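 HepG2 cells exposed 24 h to compounds at 0.39–200 uM in duplicate, 0.5% v/v DMSO final; fixed, permeabilized, stained with anti-p53 antibody and Hoechst 33342; fluorescence imaging; bidirectional curve fit versus DMSO.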
# [9] = APR_HepG2_CellCycleArrest_72hr: Apredica 72-hour HepG2 Assay for Cell Cycle Arrest (AID 2282914); settings: high-content imaging, actives raise or lower the signal
# Procedure, shortened: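 HepG2 cells exposed 72 h in duplicate to 0.39–200 uM compound, 0.5% DMSO final. Formaldehyde-fixed, Hoechst 33342-stained nuclei imaged at 20x, six fields per well; DNA content per valid cell quantified by cell-cycle image analysis, bidirectional fit versus DMSO.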
# [10] = APR_HepG2_CellLoss_72hr: Apredica 72-hour HepG2 Assay for Cell Loss (AID 2282915); settings: high-content imaging
# Procedure, shortened: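 HepG2 cells were exposed for 72 hr to compounds at 0.39–200 uM (ten concentrations, duplicate) in 0.5% v/v final DMSO. Nuclei were stained with Hoechst 33342 after 3.7% formaldehyde fixation, imaged at 20x, and counted; fits bidirectional versus DMSO.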
# [11] = APR_HepG2_P-H2AX_72hr: Apredica 72-hour HepG2 Assay for H2AX Phosphorylation (AID 2282916); settings: imaging, actives raise or lower the signal;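 also: phospho-histone H2A.x immunostain intensity per cell marking DNA damage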
# Procedure, shortened: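 HepG2 cells treated 72 h at 0.39–200 uM, 0.5% DMSO final, duplicates. Formaldehyde-fixed, Triton-permeabilised, immunostained for phospho-H2A.x with Hoechst; fluorescence imaged at 20x, bidirectional fit versus DMSO.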
# [12] = APR_HepG2_MitoMembPot_72hr: Apredica 72-hour HepG2 Assay for Mitochondrial Membrane Potential (AID 2282917); settings: imaging, actives raise or lower the signal
# Procedure, shortened: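 HepG2 cells exposed 72 h to compounds at 0.39–200 uM (0.5% v/v DMSO, duplicates); MitoTracker Red CMXRos 250 nM loaded 30 min before 3.7% formaldehyde fixation, imaged by HCS fluorescence. Bidirectional fit versus DMSO.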
# [13] = APR_HepG2_MitoticArrest_72hr: Apredica 72-hour HepG2 Assay for Mitotic Arrest (AID 2282918); settings: high-content imaging, actives raise or lower the signal
# Procedure, shortened: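 HepG2 cells treated 72 h at 0.39–200 uM, 0.5% DMSO final; formaldehyde-fixed, stained with Hoechst 33342 and phospho-histone H3 antibody, imaged by high-content fluorescence; bidirectional fit versus DMSO.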
# [14] = APR_HepG2_MicrotubuleCSK_72hr: Apredica 72-hour HepG2 Assay for Microtubule CSK Stabilty (AID 2282919); settings: HepG2 microtubule cytoskeleton, high-content imaging, actives raise or lower the signal
# Procedure, shortened: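 HepG2 human liver cells were dosed for 72 h at ten concentrations from 0.39 to 200 uM in duplicate (0.5% v/v DMSO final). Fixed, permeabilized cells were immunostained for alpha-tubulin (Cy5) with a Hoechst counterstain and imaged at 20x.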
# [15] = APR_HepG2_P-H2AX_24hr: Apredica 24-hour HepG2 Assay for H2AX Phosphorylation (AID 2282920); settings: high-content imaging, actives raise or lower the signal
# Procedure, shortened: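 HepG2 cells dosed 24 h at 0.39–200 uM (10 points, duplicate, 0.5% DMSO final). Formaldehyde-fixed and permeabilized, then immunostained for phospho-H2A.x with Hoechst. Fluorescence quantified by high-content imaging, fitted bidirectionally versus DMSO.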
# [16] = APR_HepG2_StressKinase_72hr: Apredica 72-hour HepG2 Assay for Stress Kinase (AID 2282921); settings: HepG2 stress kinase (phospho-c-Jun) imaging, actives raise or lower the signal
# Procedure, shortened: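 HepG2 cells treated 72 hr with 0.39–200 uM compound, 0.5% v/v DMSO, duplicate wells. After formaldehyde fixation and Triton permeabilization, stained with anti-phospho-c-Jun (1:500) and Cy3 secondary, imaged at 20x. Fitted in both directions against DMSO.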
# [17] = APR_HepG2_StressKinase_24hr: Apredica 24-hour HepG2 Assay for Stress Kinase (AID 2282922); settings: HepG2 stress kinase (phospho-c-Jun) imaging, actives raise or lower the signal
# Procedure, shortened: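 HepG2 cells exposed 24 hr to compound at 0.39–200 uM (10 concentrations, duplicate), 0.5% v/v DMSO final. Fixed in 3.7% formaldehyde, permeabilized with Triton X-100, immunolabeled for phospho-c-Jun with Hoechst 33342; HCS fluorescence imaging, bidirectional fit versus DMSO.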
# [18] = APR_HepG2_p53Act_72hr: Apredica 72-hour HepG2 Assay for p53 Activation (AID 2282923); settings: high-content imaging, actives raise or lower the signal;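 also: average cellular p53 protein immunofluorescence intensity in HepG2 cells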
# Procedure, shortened: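 HepG2 cells exposed 72 h to 0.39–200 uM in 0.5% DMSO, duplicates. Fixed, permeabilized cells immunostained for p53 (Cy5) with Hoechst; imaged at 20x, fluorescence analyzed bidirectionally against DMSO.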
# [19] = APR_HepG2_NuclearSize_72hr: Apredica 72-hour HepG2 Assay for Nuclear Size (AID 2282925); settings: high-content imaging, actives raise or lower the signal
# Procedure, shortened: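 HepG2 cells were exposed to compounds at ten concentrations from 0.39 to 200 uM (duplicate, 0.5% DMSO final) for 72 hr. After fixation in 3.7% formaldehyde, nuclei were stained with Hoechst 33342 (2 ug/mL) and imaged at 20x.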
# [20] = APR_HepG2_MitoMass_72hr: Apredica 72-hour HepG2 Assay for Mitochondrial Mass (AID 2282924); settings: high-content imaging, actives raise or lower the signal;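 also: MitoTracker Red CMXRos stain intensity per cell imaged as mitochondrial mass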
# Procedure, shortened: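 HepG2 cells were exposed for 72 hr to compounds at 0.39–200 uM (ten concentrations, duplicate, 0.5% v/v DMSO final). Live cells were stained with 250 nM MitoTracker Red CMXRos for 30 min, then fixed in 3.7% formaldehyde and imaged by HCS fluorescence.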
compound,measurement,setting,value
CC(C)CCCCCCOC(=O)c1ccc(C(=O)OCCCCCCC(C)C)c(C(=O)OCCCCCCC(C)C)c1,outcome,[1],inactive
same,outcome,[2],inactive
same,outcome,[3],inactive
same,outcome,[4],inactive
same,outcome,[5],inactive
same,outcome,[6],inactive
same,outcome,[7],inactive
same,outcome,[8],inactive
same,outcome,[9],inactive
same,outcome,[10],inactive
same,outcome,[11],inactive
same,outcome,[12],inactive
same,outcome,[13],inactive
same,outcome,[14],inactive
same,outcome,[15],inactive
same,outcome,[16],inactive
same,outcome,[17],inactive
same,outcome,[18],inactive
same,outcome,[19],inactive
CCCCCCCCO,outcome,[1],inactive
same,outcome,[2],inactive
same,outcome,[3],inactive
same,outcome,[4],inactive
same,outcome,[5],inactive
same,outcome,[6],inactive
same,outcome,[7],inactive
same,outcome,[8],inactive
same,outcome,[9],inactive
same,outcome,[10],inactive
same,outcome,[11],inactive
same,outcome,[12],inactive
same,outcome,[13],inactive
same,outcome,[14],inactive
same,outcome,[15],inactive
same,outcome,[17],inactive
same,outcome,[18],inactive
same,outcome,[20],inactive
same,outcome,[19],inactive
CCOc1cccc(-n2cc(C(=O)N3CCN(c4cc(C(=O)O)c5ccccc5c4)CC3)nc2-c2ccc(C)cc2)c1,AC50,[1],97.5 µM (active)
same,outcome,[2],inactive
same,AC50,[3],88.3 µM (active)
same,AC50,[4],101 µM (active)
same,AC50,[5],97.5 µM (active)
same,outcome,[6],inactive
same,AC50,[7],104 µM (active)
same,AC50,[8],99.3 µM (active)
same,AC50,[9],96 µM (active)
same,AC50,[10],81.9 µM (active)
same,AC50,[11],89.5 µM (active)
same,outcome,[12],inactive
same,AC50,[13],77.2 µM (active)
same,outcome,[14],inactive
same,AC50,[15],90.4 µM (active)
same,outcome,[17],inactive
same,AC50,[18],76.1 µM (active)
same,outcome,[20],inactive
same,outcome,[19],inactive
CCCCCCCCCCCCc1ccccc1,outcome,[1],inactive
same,outcome,[2],inactive
same,outcome,[3],inactive
same,outcome,[4],inactive
same,outcome,[5],inactive
same,outcome,[6],inactive
same,outcome,[7],inactive
same,outcome,[8],inactive
same,outcome,[9],inactive
same,outcome,[10],inactive
same,outcome,[11],inactive
same,outcome,[12],inactive
same,outcome,[13],inactive
same,outcome,[14],inactive
same,outcome,[15],inactive
same,outcome,[16],inactive
same,outcome,[17],inactive
same,outcome,[18],inactive
same,outcome,[19],inactive
CC(C)(O)c1coc(S(=O)(=O)NC(=O)Nc2c3c(cc4c2CCC4)CCC3)c1,outcome,[1],inactive
same,outcome,[2],inactive
same,outcome,[3],inactive
same,outcome,[4],inactive
same,outcome,[5],inactive
same,outcome,[6],inactive
same,outcome,[7],inactive
same,outcome,[8],inactive
same,outcome,[9],inactive
same,outcome,[10],inactive
same,outcome,[11],inactive
same,outcome,[13],inactive
same,outcome,[14],inactive
same,outcome,[15],inactive
same,outcome,[17],inactive
same,outcome,[18],inactive
same,outcome,[20],inactive
same,outcome,[19],inactive
Nc1ccc(Nc2ccccc2)cc1,outcome,[1],inactive
same,outcome,[2],inactive
same,outcome,[3],inactive
same,outcome,[4],inactive
same,outcome,[5],inactive
same,AC50,[6],54 µM (active)
same,outcome,[7],inactive
same,outcome,[8],inactive
same,AC50,[9],13.8 µM (active)
same,AC50,[10],40.1 µM (active)
same,AC50,[11],29.9 µM (active)
same,outcome,[12],inactive
same,AC50,[13],42.1 µM (active)
same,outcome,[14],inactive
same,AC50,[15],17.9 µM (active)
same,outcome,[16],inactive
same,outcome,[17],inactive
same,AC50,[18],33.3 µM (active)
same,outcome,[19],inactive
